Experiment [1] deals with Cellular tumor antigen p53 (Homo sapiens) (UniProt P04637). Briefly: Primary qHTS for small molecule compounds that upregulate eGFP-tagged delta133p53alpha (in C-terminal) cells. (AID 2060324).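 Also: 0% = DMSO wells and 100% = 57.5 µM 5-azacytidine.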 The settings on record: NCI-H358 delta133p53alpha-eGFP (C-terminal tag), GFP fluorescence imaging, 24 h; series mostly up to 57.5 µM. A digest of the protocol:
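NCI-H358 cells with doxycycline-inducible D133p53a-eGFP (C-terminal tag), pre-induced 24 h with 100 ng/ml doxycycline, plated 800/well in doxycycline-free medium and treated 24 h at 37 °C with compound titrations. Cells were then fixed and Hoechst-stained, and GFP intensity was read by laser scanning cytometry.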

Experiment [2] addresses Aldehyde dehydrogenase, mitochondrial (Homo sapiens) (UniProt P05091). As to the kind of experiment: qHTS for Inhibitors of the Aldehyde Dehydrogenase Family (ALDH2) Validation screens (AID 2061302; active = well fitted inhibition curve with a large enough effect; title and protocol of this record describe different tests;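 also: plate controls were DMSO vehicle for no effect and maximal DPI positive control response for full effect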). The settings on record: ALDH inhibition qHTS; series mostly up to 42.6 µM. A general note: qHTS replaces the single test concentration by a dilution series.
Experiment [3] has as its target Retinaldehyde dehydrogenase 3 (Homo sapiens) (UniProt P47895). As to the kind of experiment: qHTS for Inhibitors of the Aldehyde Dehydrogenase Family (ALDH1A3) Validation screen (AID 2061312). Also: % is scaled to controls: 0 for no effect and ±100 for the full control effect; nearly all actives have a fitted effect of over 45% in size. The conditions noted are these: ALDH1A3 enzyme inhibition qHTS validation, fluorescence; series mostly up to 84.7 µM.
Experiment [4] is described as follows: BET inhibitor-based combinations targeting novel dependencies in MECOM-rearranged (r) AML: HNT-34 cell line (AID 2202234). Also: nearly all actives have a fitted effect of over 35% in size. Also: potency is read from the fitted curve at half-maximal effect. The conditions noted are these: HNT-34 AML viability, CellTiter-Glo luminescence, 48 h; series mostly up to 46 µM. The gist of the method: (§1)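 Normalized to DMSO and empty-well controls, the luminescence data from CellTiter-Glo after 48 hr drug exposure were fitted across 11 concentrations. Reported metrics are area under the dose-response curve and its Z-transformed form.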
A general note: In ATP-based viability assays light output follows the ATP content of the culture.

A short description of experiment [5]: BET inhibitor-based combinations targeting novel dependencies in MECOM-rearranged (r) AML: UCSD-AML1 cell line (AID 2202235). Also: nearly all actives have a fitted effect of over 40% in size. Also: potency is read from the fitted curve at half-maximal effect. The conditions noted are these: UCSD-AML1 AML cells viability, CellTiter-Glo, 48 h; series mostly up to 46 µM. The gist of the method:
as §1

Experiment [6] in a line: BET inhibitor-based combinations targeting novel dependencies in MECOM-rearranged (r) AML: AML-191 cell line (AID 2202236; also: nearly all actives have a fitted effect of over 35% in size; also: potency is read from the fitted curve at half-maximal effect). The settings on record: AML-191 viability, CellTiter-Glo luminescence, 48 h; series mostly up to 46 µM. A digest of the protocol: (§2)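 Here, 11-point titrations of each agent were applied to 500 seeded cells and incubated 48 hr; CellTiter-Glo signal, scaled against DMSO and empty wells, was integrated as AUC, then Z-scored within the individual line.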

Experiment [7] is described as follows: BET inhibitor-based combinations targeting novel dependencies in MECOM-rearranged (r) AML: SET-2 cell line (AID 2202231). Also: nearly all actives have a fitted effect of over 35% in size. Also: potency is read from the fitted curve at half-maximal effect.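 As to viability: plate controls were DMSO treated cells for no effect and wells without cells for full effect.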 The settings on record: SET-2 AML cells viability, CellTiter-Glo luminescence, 48 h; viability: stronger effect = lower value, concentration not given here. A digest of the protocol: as §2
Experiment [8] in a line: BET inhibitor-based combinations targeting novel dependencies in MECOM-rearranged (r) AML: MV-4-11 cell line (AID 2202233). Also: nearly all actives have a fitted effect of over 45% in size. Also: potency is read from the fitted curve at half-maximal effect. The conditions noted are these: MV-4-11 AML viability, CellTiter-Glo luminescence, 48 h; series mostly up to 46 µM. The gist of the method: as §1
Experiment [9] is described as follows: BET inhibitor-based combinations targeting novel dependencies in MECOM-rearranged (r) AML: AML-194 cell line (AID 2202237;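 also: plate controls were vehicle wells for no effect and wells without cells for full effect; nearly all actives have a fitted effect of over 40% in size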). The conditions noted are these: AML-194 (MECOM-r AML) viability, CellTiter-Glo, 48 h; series mostly up to 46 µM. A digest of the protocol:
as §2

Experiment [10] is described as follows: BET inhibitor-based combinations targeting novel dependencies in MECOM-rearranged (r) AML: OCI-AML3 cell line (AID 2202232). Also: potency is read from the fitted curve at half-maximal effect; nearly all actives have a fitted effect of over 35% in size. The settings on record: CellTiter-Glo luminescence, 48 h; Potency: OCI-AML3 viability; series mostly up to 46 µM. A digest of the protocol:
as §2

Inconclusive results are not listed. Unmarked numbers belong to inactive results. The source made the active and inactive calls. Unless noted, calls follow the shape of the dose curve; as a rule, active = well fitted curve in the direction sought with a large enough effect; inconclusive = small, poorly fitted or top-dose-only effect, or another doubt; inactive = no such curve, though single readings can be large; an effect the other way counts as inactive or inconclusive.

Sequence of Cellular tumor antigen p53 (Homo sapiens) (P04637 whole entry, looked up): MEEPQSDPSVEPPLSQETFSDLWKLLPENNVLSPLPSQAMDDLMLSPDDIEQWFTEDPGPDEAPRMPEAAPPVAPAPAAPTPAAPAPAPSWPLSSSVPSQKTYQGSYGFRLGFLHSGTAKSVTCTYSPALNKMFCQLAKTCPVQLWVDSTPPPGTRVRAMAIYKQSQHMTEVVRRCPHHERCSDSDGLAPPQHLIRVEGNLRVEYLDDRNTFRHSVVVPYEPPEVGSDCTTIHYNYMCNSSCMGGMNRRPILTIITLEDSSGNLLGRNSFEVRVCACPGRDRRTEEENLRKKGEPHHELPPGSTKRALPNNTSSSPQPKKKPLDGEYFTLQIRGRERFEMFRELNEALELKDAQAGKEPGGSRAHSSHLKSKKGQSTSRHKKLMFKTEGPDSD

Regarding `C[C@]12CC[C@@H]3c4ccc(O)cc4CC[C@H]3[C@@H]1CC[C@@H]2O`, the Potency result in experiment [1], in [2] and in [3] was “inactive” throughout. Also, the Potency in experiment [4] is 20.9 µM (active); in experiment [5], 14.8 µM (active); in [6] it was 16.6 µM (active).

As to `CCCCCCC(=O)OC1CC(C)(C)NC(C)(C)C1`, the Potency result in [1], in experiment [2] and in experiment [3] was “inactive” in each case.

Broadly, the viability is a read-out of living cells in per cent, often relative to untreated cells. Turning to `NC(=O)c1cnccn1`, the Potency entry in experiment [1], in experiment [2], in experiment [3], in experiment [8], in experiment [4] and in experiment [5] was “inactive” each time. For the same compound, the Potency result in experiment [6] and in experiment [9] was “inactive” in each case. The viability in experiment [7] was 105%.

In the case of `COc1cc(-c2coc3cc(OCc4ccccc4)c(OC)c(O)c3c2=O)cc(O)c1OC`, the Potency entry in [2] is “inactive”.

For the compound `COc1ccc(Cc2nccc3cc(OC)c(OC)cc23)cc1OC`, the Potency entry in experiment [1] was “inactive”. Moreover, the Potency was 11.8 µM (active) in experiment [7]; 8.33 µM (active) in experiment [10]; 18.6 µM (active) in experiment [8]; 5.9 µM (active) in experiment [4]; 8.33 µM (active) in experiment [5].

For the compound `CC(C)NCC(O)c1ccc(O)c(O)c1` (stereo unspecified), the Potency result in [5] was “inactive”.

On to `O=C1CCc2cc(OCCCCc3nnnn3C3CCCCC3)ccc2N1`, for which the Potency result in [5] is “inactive”.

For `O=Nc1c(-c2c(O)[nH]c3ccccc23)[nH]c2ccccc12`, the Potency result in [2] and in experiment [3] was “inactive” in each case.

`CCn1cc(C(=O)O)c(=O)c2ccc(C)nc21`: the Potency result in experiment [2] and in experiment [3] was “inactive” throughout.

Regarding `NCC(O)c1ccc(O)c(O)c1` (stereo unspecified), the Potency entry in [2] and in [3] was “inactive” each time.

For `O=C(O)/C=C/c1cnc[nH]1`, the Potency result in [2] and in experiment [3] was “inactive” in each case.

Take `Fc1ccc([C@@H]2CCNC[C@H]2COc2ccc3c(c2)OCO3)cc1`: the Potency entry in experiment [2] and in experiment [3] was “inactive” each time.

For `COc1cc2c(cc1O)CC[C@@H]1[C@@H]2CC[C@]2(C)[C@@H](O)CC[C@@H]12`, the Potency entry in experiment [2] and in experiment [3] was “inactive” each time.

`Cc1nc2c([nH]1)c(=O)n(C)c(=O)n2Cc1ccco1`: the Potency result in experiment [2] and in experiment [3] was “inactive” in each case.

Turning to `O=C1NC(O)=NC1(c1ccccc1)c1ccccc1`, the Potency entry in experiment [2] and in [3] was “inactive” in each case.

Take `C=C[C@H]1CN2CC[C@@H]1C[C@@H]2[C@@H](O)c1ccnc2ccc(OC)cc12`: the Potency result in experiment [2] and in experiment [3] was “inactive” in each case.

On to `O=C1CC2(CCCC2)CC(=O)N1CCCCN1CCN(c2ncccn2)CC1`, for which the Potency result in experiment [2] and in [3] was “inactive” throughout.

For `CC(=O)[C@H]1CC[C@H]2[C@@H]3CCC4=CC(=O)CC[C@]4(C)[C@H]3CC[C@]12C`, the Potency result in experiment [2] and in [3] was “inactive” throughout.

On to `CCN(CC)CC#CCOC(=O)C(O)(c1ccccc1)C1CCCCC1` (stereo unspecified), for which the Potency result in experiment [2] and in [3] was “inactive” in each case.

With `N[C@@H](CCCC(=O)O)C(=O)O`, the Potency result in [2] and in experiment [3] was “inactive” in each case.

Regarding `C[C@H](NC(CCc1ccccc1)C(=O)O)C(=O)N1CCC[C@H]1C(=O)O` (stereo partly specified), the Potency entry in [2] and in experiment [3] was “inactive” throughout.

As for `CC(C)OC(=O)C(C)(C)Oc1ccc(C(=O)c2ccc(Cl)cc2)cc1`, the Potency entry in experiment [2] and in experiment [3] was “inactive” each time.

As to `CCC(=O)c1ccc2c(c1)N(CCCN(C)C)c1ccccc1S2`, the Potency result in experiment [2] and in experiment [3] was “inactive” in each case.

In the case of `O=C1CCC(c2ccc(-n3ccnc3)cc2)=NN1`, the Potency entry in experiment [2] and in [3] was “inactive” throughout.

Take `CN1Cc2c(N)cccc2C(c2ccccc2)C1` (stereo unspecified): the Potency entry in experiment [2] and in experiment [3] was “inactive” in each case.

As to `C=C[C@@H]1CN2CC[C@@H]1C[C@H]2[C@H](O)c1ccnc2ccc(OC)cc12`, the Potency result in experiment [2] and in experiment [3] was “inactive” throughout.

In the case of `CC[C@@H]1Cc2cc(O)ccc2C2=C1c1ccc(O)cc1C[C@H]2CC`, the Potency result in [2] and in experiment [3] was “inactive” in each case.

Regarding `Cc1ccc(Cl)c(Nc2ccccc2C(=O)O)c1Cl`, the Potency entry in [2] and in experiment [3] was “inactive” each time.

On to `NC(N)=[N+]1CCc2ccccc2C1`, for which the Potency entry in experiment [2] and in experiment [3] was “inactive” throughout.

For the compound `COc1ccc(C(=O)/C(Cc2cc(OC)c(OC)c(OC)c2)=C(\C(=O)O)c2ccc3c(c2)OCO3)cc1`, the Potency result in [2] and in [3] was “inactive” each time.

With `CNCCC(Oc1ccc(C(F)(F)F)cc1)c1ccccc1` (stereo unspecified), the Potency entry in experiment [2] and in experiment [3] was “inactive” throughout.

`COc1ccc(-c2cc(=O)c3c(O)c(OC)c(OC)cc3o2)cc1O`: the Potency entry in experiment [2] and in experiment [3] was “inactive” in each case.

Take `CCN(CC)C(=O)c1ccc(O)c(OC)c1`: the Potency result in experiment [2] and in [3] was “inactive” in each case.

As to `C[C@@H]1C(=O)NC2=Nc3cccc(Cl)c3CN21`, the Potency result in experiment [2] and in [3] was “inactive” throughout.

`NC(N)=NCCC[C@H](N)C(=O)O`: the Potency result in [2] and in experiment [3] was “inactive” each time.

In the case of `CCC(CO)Nc1nc(NCc2ccccc2)c2ncn(C(C)C)c2n1` (stereo unspecified), the Potency entry in experiment [2] and in [3] was “inactive” each time.

As for `CC(C)NCC(O)COc1cccc2ccccc12` (stereo unspecified), the Potency entry in experiment [2] and in experiment [3] was “inactive” each time.

Turning to `Cc1cn([C@H]2C=C[C@@H](CO)O2)c(=O)[nH]c1=O`, the Potency result in experiment [2] and in experiment [3] was “inactive” throughout.

Take `CN(C)CCC(c1ccc(Br)cc1)c1ccccn1` (stereo unspecified): the Potency entry in [2] and in [3] was “inactive” in each case.

`NC(=O)c1ccccc1`: the Potency result in [2] and in experiment [3] was “inactive” in each case.

As to `COc1ccc(CN(CCN(C)C)c2ccccn2)cc1`, the Potency entry in experiment [2] and in [3] was “inactive” in each case.

For the compound `O=C1NC(=O)C(c2ccccc2)(c2ccccc2)N1`, the Potency result in experiment [2] and in experiment [3] was “inactive” each time.

`Cc1cn([C@H]2CC(N=[N+]=[N-])[C@@H](CO)O2)c(=O)[nH]c1=O` (stereo partly specified): the Potency entry in [2] and in experiment [3] was “inactive” each time.

For the compound `O=c1cc(-c2ccccc2)[nH]c2nc(Cl)ccc12`, the Potency entry in experiment [2] and in [3] was “inactive” each time.

Values taken from PubChem BioAssay (NCATS).
